Laboratory results from PubChem BioAssay (NCATS).
Values joined by “and” are separate entries in the source; they are usually repeats but may differ in a detail not shown here. Identical values can stand only once. Inconclusive results are not listed. Where a call stands in place of a potency, no number is given. Active and inactive are the calls of the source. Unless noted, the call rests on the fitted dose curve; in most records, active means well fitted curve in the direction sought with a large enough effect; inconclusive means small, poorly fitted or top-dose-only effect, or another doubt; inactive means no such curve, though single readings can be large; an effect the other way counts as inactive or inconclusive.

How the values were obtained:
[1] = Primary qHTS for small molecule stabilizers of the endoplasmic reticulum resident proteome: Secreted ER Calcium Modulated Protein (SERCaMP) assay (AID 1508630)
Summary of the method: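 GLuc-SERCaMP-expressing SH-SY5Y cells, pretreated 16 h with compound, are challenged with thapsigargin to empty ER calcium stores; after 4 h, coelenterazine is added directly to the medium and luminescence is imaged.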

[2] = Primary qHTS for inhibitors of nuclear receptor binding SET domain protein 2 (NSD2) in an isogenic RCH-ACV NSD2 p.E1099K mutant (9B) (AID 1645876); further: nearly all actives have a fitted effect of over 70% in size; further: potency means the concentration at half of the fitted maximal effect
[3] = Primary qHTS for inhibitors of nuclear receptor binding SET domain protein 2 (NSD2) in an RCH-ACV wild type WT cells (2C) (AID 1645877); further: nearly all actives have a fitted effect of over 70% in size; further: potency means the concentration at half of the fitted maximal effect
Papain (Carica papaya) = Papain (Carica papaya) (UniProt P00784); experiment: Primary qHTS assay for inhibitors of the protease papain (AID 1645873);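 further: papain turnover of Z-FR-AMC read as the AMC fluorescence gain over 10 min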; further: potency means the concentration at half of the fitted maximal effect
[4] = target: Rap guanine nucleotide exchange factor 3 (Homo sapiens) (UniProt O95398); experiment: Confirmatory qHTS for antagonist of cAMP-regulated guanine nucleotide exchange factor 3 (EPAC1) (AID 1645880); further: nearly all actives have a fitted effect of over 55% in size
Summary of the method: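 Nucleotide exchange uses 100 nM EPAC1, 250 nM RAP1B-BODIPY-GDP and 50 uM GDP, with compounds in a concentration-titration series. After 5 min at room temperature, fluorescence (480 nm ex/540 nm em) is read every 5 min for 30 min. Data are normalized to control ATA and DMSO.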

[5] = target: Rap guanine nucleotide exchange factor 3 (Homo sapiens) (UniProt O95398); experiment: Confirmatory qHTS for agonist of cAMP-regulated guanine nucleotide exchange factor 3 (EPAC1) (AID 1645881);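 further: EPAC1 catalysed release of BODIPY-GDP from Rap1B seen as fluorescence loss; nearly all actives have a fitted effect of over 75% in size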
[6] = NCATS anti-infectives library activity on HEK293 viability as a counter-qHTS vs the C. elegans viability qHTS (AID 1745854);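 further: HEK293 cells exposed to compounds for 24 hr before the viability read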
Summary of the method: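 Cytotoxicity in human HEK293 cells is measured by ATP-dependent CellTiter-Glo luminescence following a 24 hr incubation with titrated library compounds at 37C. Top final concentration is 41.7 uM.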

[7] = target: Cytochrome P450 2D6 (Homo sapiens) (UniProt P10635); experiment: Cytochrome P450 family 2 subfamily D member 6 (CYP2D6) small molecule antagonists: luciferase biochemical (cell-free) qHTS assay (AID 1645840; active means well fitted curve in the direction sought with a large enough effect in the repeat runs; an effect the other way counts as inactive or inconclusive; further: nearly all actives have a fitted effect of over 55% in size)
Summary of the method: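 P450-Glo luminescent screen: recombinant CYP2D6 enzyme–proluciferin substrate mix preincubated with compound 10 min at room temperature, then NADPH regeneration added for 1 h at room temperature. Detection reagent added for 20 min; luciferin light read as relative luminescence units.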

[8] = target: Cytochrome P450 2C9 (Homo sapiens) (UniProt P11712); experiment: Cytochrome P450 family 2 subfamily C member 9 (CYP2C9) small molecule antagonists: luciferase biochemical (cell-free) qHTS assay (AID 1645842; active means well fitted curve in the direction sought with a large enough effect in the repeat runs; an effect the other way counts as inactive or inconclusive; further: potency means the concentration at half of the fitted maximal effect; nearly all actives have a fitted effect of over 55% in size)
Summary of the method: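 Luminescence, after 20 min with luciferin detection reagent, reflected CYP2C9 turnover during a 1 h NADPH-driven reaction at 37C. Enzyme-substrate mix contained 0.4% bovine serum albumin and was preincubated with compound 10 min at room temperature.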

[9] = target: Catechol O-methyltransferase (Homo sapiens) (UniProt P21964); experiment: Confirmatory Screen for Target Class Profiling of Small Molecule Inhibitors of Methyltransferases (AID 1745852; calls by dose curve); details: MTase-Glo luminescence, SAH detection, recombinant enzyme; measured here: COMT max response; stronger effect = lower value
[10] = target: Guanidinoacetate N-methyltransferase (Homo sapiens) (UniProt Q14353); experiment: as above; details: MTase-Glo luminescence, SAH detection, recombinant enzyme; activity change, negative = inhibition: at 57.3 µM (top of the series) unless noted
[11] = target: Nicotinamide N-methyltransferase (Homo sapiens) (UniProt P40261); experiment: as above; details: MTase-Glo luminescence, SAH detection, recombinant enzyme; measured here: NNMT max response; stronger effect = lower value
[12] = target: Phenylethanolamine N-methyltransferase (Homo sapiens) (UniProt P11086); experiment: as above; details: MTase-Glo luminescence, SAH detection, recombinant enzyme; measured here: PNMT max response; stronger effect = lower value
Sequence of Phenylethanolamine N-methyltransferase (Homo sapiens) (P11086 whole entry, looked up): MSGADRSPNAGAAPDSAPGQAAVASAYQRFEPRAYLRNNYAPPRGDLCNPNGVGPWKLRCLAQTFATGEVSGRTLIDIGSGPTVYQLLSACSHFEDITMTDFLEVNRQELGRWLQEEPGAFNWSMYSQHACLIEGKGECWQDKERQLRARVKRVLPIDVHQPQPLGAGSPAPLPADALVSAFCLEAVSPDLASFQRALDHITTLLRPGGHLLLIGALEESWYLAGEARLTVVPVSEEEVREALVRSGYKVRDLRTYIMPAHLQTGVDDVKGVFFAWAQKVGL

Sequence of Papain (Carica papaya) (P00784 whole entry, looked up): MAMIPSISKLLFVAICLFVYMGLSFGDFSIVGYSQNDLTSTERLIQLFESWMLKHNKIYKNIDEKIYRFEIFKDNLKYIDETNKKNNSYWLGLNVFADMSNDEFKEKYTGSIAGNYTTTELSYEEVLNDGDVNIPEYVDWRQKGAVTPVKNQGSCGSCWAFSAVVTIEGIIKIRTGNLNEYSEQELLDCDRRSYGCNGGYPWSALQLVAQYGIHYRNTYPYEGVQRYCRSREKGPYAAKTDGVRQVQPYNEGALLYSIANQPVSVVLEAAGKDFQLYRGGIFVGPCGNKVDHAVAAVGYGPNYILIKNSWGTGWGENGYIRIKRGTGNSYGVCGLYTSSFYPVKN
Sequence of Catechol O-methyltransferase (Homo sapiens) (P21964 whole entry, looked up): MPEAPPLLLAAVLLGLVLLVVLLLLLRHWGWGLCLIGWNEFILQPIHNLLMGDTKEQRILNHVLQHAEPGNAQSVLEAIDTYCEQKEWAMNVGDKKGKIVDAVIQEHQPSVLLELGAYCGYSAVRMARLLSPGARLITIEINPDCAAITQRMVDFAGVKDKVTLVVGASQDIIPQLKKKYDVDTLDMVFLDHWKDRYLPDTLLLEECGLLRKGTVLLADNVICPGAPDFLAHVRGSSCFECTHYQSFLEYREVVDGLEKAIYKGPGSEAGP
Sequence of Nicotinamide N-methyltransferase (Homo sapiens) (P40261 whole entry, looked up): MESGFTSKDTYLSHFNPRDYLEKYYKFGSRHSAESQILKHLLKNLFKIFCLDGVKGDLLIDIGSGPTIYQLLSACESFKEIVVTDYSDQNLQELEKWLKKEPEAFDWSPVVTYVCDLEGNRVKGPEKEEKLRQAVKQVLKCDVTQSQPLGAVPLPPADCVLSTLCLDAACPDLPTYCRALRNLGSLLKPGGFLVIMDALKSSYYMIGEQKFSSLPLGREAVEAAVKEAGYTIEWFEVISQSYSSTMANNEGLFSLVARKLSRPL
Sequence of Rap guanine nucleotide exchange factor 3 (Homo sapiens) (O95398 whole entry, looked up): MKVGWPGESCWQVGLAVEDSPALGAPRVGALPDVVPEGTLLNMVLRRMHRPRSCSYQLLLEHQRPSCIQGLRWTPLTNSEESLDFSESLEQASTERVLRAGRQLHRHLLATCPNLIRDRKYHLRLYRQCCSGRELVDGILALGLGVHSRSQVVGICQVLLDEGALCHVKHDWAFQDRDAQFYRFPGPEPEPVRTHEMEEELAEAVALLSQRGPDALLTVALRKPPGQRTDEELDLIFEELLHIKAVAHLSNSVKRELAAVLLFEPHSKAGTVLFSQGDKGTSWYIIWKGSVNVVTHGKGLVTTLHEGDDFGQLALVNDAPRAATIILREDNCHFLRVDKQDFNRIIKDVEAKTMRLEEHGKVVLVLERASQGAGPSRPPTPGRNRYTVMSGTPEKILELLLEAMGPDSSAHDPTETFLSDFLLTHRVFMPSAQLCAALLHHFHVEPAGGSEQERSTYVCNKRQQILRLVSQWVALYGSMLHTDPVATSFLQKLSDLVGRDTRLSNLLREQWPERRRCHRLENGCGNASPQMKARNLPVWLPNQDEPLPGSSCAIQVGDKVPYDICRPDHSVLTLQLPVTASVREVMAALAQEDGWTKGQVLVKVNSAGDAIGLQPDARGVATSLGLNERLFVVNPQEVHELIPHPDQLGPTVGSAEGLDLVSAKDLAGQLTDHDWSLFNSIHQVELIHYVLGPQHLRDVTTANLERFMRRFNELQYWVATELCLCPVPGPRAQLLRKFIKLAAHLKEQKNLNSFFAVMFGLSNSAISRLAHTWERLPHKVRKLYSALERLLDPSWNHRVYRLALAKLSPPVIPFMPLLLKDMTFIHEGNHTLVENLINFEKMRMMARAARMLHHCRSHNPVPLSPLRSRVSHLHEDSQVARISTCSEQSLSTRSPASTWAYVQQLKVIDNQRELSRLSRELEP
Sequence of Cytochrome P450 2C9 (Homo sapiens) (P11712 whole entry, looked up): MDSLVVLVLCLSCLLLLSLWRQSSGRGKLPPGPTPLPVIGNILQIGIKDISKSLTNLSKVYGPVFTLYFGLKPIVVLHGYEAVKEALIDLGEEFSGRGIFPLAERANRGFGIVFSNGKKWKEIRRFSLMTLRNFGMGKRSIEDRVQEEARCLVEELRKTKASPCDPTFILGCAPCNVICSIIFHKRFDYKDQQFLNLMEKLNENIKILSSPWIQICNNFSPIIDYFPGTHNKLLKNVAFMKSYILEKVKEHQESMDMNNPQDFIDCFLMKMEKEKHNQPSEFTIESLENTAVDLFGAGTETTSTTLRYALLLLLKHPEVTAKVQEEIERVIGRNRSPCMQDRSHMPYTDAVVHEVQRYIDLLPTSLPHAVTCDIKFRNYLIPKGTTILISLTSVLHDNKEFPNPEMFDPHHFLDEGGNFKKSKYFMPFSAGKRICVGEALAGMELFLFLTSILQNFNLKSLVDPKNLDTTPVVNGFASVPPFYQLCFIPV
Sequence of Cytochrome P450 2D6 (Homo sapiens) (P10635 whole entry, looked up): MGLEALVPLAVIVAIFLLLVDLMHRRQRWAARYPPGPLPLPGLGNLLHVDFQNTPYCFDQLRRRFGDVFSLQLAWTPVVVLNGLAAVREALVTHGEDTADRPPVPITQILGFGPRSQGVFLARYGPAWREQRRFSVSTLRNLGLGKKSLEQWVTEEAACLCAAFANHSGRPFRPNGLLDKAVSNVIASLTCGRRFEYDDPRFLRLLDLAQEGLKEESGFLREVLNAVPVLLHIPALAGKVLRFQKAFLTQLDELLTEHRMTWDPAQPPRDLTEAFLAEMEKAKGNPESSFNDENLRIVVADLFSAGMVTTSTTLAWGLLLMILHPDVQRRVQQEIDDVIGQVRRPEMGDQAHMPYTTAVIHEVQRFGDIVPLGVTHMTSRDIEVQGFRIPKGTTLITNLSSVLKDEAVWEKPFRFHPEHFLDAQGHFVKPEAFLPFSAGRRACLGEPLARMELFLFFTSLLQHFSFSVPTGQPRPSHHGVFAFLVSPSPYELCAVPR

SMILES: NC(=O)C1CCCc2c1[nH]c1ccc(Cl)cc21 (stereo not drawn)
- Potency [1]: inactive
- Potency [2]: inactive
- Potency [3]: inactive

SMILES: c1ccc(-c2nn3c(c2-c2ccnc4cc(OCCN5CCOCC5)ccc24)CCC3)nc1
- Potency [1]: inactive
- Potency [2]: 16.6 µM (active)

SMILES: COc1ccc2c3n(c(=NC(=O)c4cccnc4)nc2c1OC)CCN3
- Potency [1]: inactive
- Potency [2]: 0.166 µM (active)
- Potency [3]: 0.186 µM (active)

SMILES: Cc1cc2c(C(C)C)c(O)c(O)c(C=O)c2c(O)c1-c1c(C)cc2c(C(C)C)c(O)c(O)c(C=O)c2c1O
- Potency [1]: inactive
- Potency (Papain (Carica papaya)): 12.6 µM (active)
- Potency [2]: 10.5 µM (active)
- Potency [3]: 9.34 µM (active)

SMILES: O=C1CCCC2=C1C(c1[nH]ncc1Cl)N=C(Nc1nc3ccccc3o1)N2 (stereo not drawn)
- Potency [1]: inactive
- Potency [2]: inactive
- Potency [3]: inactive

SMILES: CCC(C)(C)C(=O)O[C@H]1C[C@@H](C)C=C2C=C[C@H](C)[C@H](CC[C@@H]3C[C@@H](O)CC(=O)O3)[C@H]21
- Potency [1]: inactive
- Potency [2]: 8.33 µM (active)
- Potency [3]: 8.33 µM (active)

SMILES: CC1(C)CNc2cc(NC(=O)c3cccnc3NCc3ccncc3)ccc21
- Potency [1]: inactive
- Potency [2]: inactive

SMILES: OCCC#Cc1nc(-c2ccc(F)cc2)c(-c2ccncc2)n1CCCc1ccccc1
- Potency [1]: inactive
- Potency [2]: 16.4 µM (active) and 11.8 µM (active)
- Potency [3]: 18.4 µM (active) and 9.34 µM (active)

SMILES: O=C(O)[C@@H](c1ccc(OCc2ccc3ccccc3n2)cc1)C1CCCC1
- Potency [1]: inactive
- Potency [2]: inactive
- Potency [3]: inactive

SMILES: Cc1cccc(-c2[nH]c(C(C)(C)C)nc2-c2ccc3nccnc3c2)n1
- Potency [1]: inactive
- Potency (Papain (Carica papaya)): inactive
- Potency [2]: 13.2 µM (active) and 5.8 µM (active)
- Potency [3]: 11.8 µM (active) and 6.51 µM (active)

SMILES: CCOc1cc(N2CCC(O)CC2)ccc1Nc1ncc2c(n1)N(C)c1ccccc1C(=O)N2C
- Potency [1]: inactive
- Potency [2]: 2.35 µM (active)
- Potency [3]: 2.63 µM (active)

SMILES: CCCn1c(=O)c2[nH]c(C34CC5CC3C[C@@H](C5)C4)nc2n(CCC)c1=O
- Potency [1]: inactive
- Potency [2]: inactive

SMILES: CCOC(=O)N1CCC(=C2c3ccc(Cl)cc3CCc3cccnc32)CC1
- Potency [1]: inactive
- Potency (Papain (Carica papaya)): inactive
- Potency [4]: inactive
- outcome [5]: inactive

SMILES: NC(=O)c1ccc(-c2nc(-c3ccc4c(c3)OCCO4)c(-c3ccccn3)[nH]2)cc1
- Potency [1]: inactive
- Potency [2]: inactive
- Potency [3]: inactive

SMILES: CCn1c(-c2nonc2N)nc2cnc(Oc3cccc(NC(=O)c4ccc(OCCN5CCOCC5)cc4)c3)cc21
- Potency [1]: inactive
- Potency [2]: 3.26 µM (active) and 662 nM (active)

SMILES: COc1ccc(C2=N[C@H](c3ccc(Cl)cc3)[C@H](c3ccc(Cl)cc3)N2C(=O)N2CCNC(=O)C2)c(OC(C)C)c1
- Potency [1]: inactive
- Potency [2]: 18.6 µM (active)

SMILES: O=C(Nc1ccc(F)c(C(F)(F)F)c1)Nc1nnc(-c2ccncc2)s1
- Potency [1]: inactive
- Potency [2]: inactive

SMILES: CCN(c1ccccc1)c1cc(NC)[n+](C)c(C)n1
- Potency [1]: inactive
- Potency [2]: inactive

SMILES: COc1c(Cl)cc2c([nH]c3cnccc32)c1NC(=O)c1cccnc1C
- Potency [1]: inactive
- Potency [2]: 9.34 µM (active)

SMILES: CCn1c(-c2nonc2N)nc2c(C#CC(C)(C)O)ncc(OC[C@H]3CCCNC3)c21
- Potency [1]: inactive
- Potency [2]: 1.32 µM (active)
- Potency [3]: 1.18 µM (active)

SMILES: COCCNCCCn1c(C(=O)CF)c(-c2ccc(C)cc2)c2c(N)ncnc21
- Potency [1]: inactive
- Potency [2]: 18.6 µM (active)

SMILES: COc1cc(F)c(F)c(Nc2ccc(I)cc2F)c1NS(=O)(=O)C1(C[C@H](O)CO)CC1
- Potency [1]: inactive
- Potency [2]: 18.3 µM (active) and 20.9 µM (active)
- Potency [3]: 25.8 µM (active) and 20.9 µM (active)

SMILES: Oc1cccc(-c2nc(N3CCOCC3)c3oc4ncccc4c3n2)c1
- Potency [1]: inactive
- Potency [2]: 0.118 µM (active)
- Potency [3]: 0.166 µM (active)

SMILES: O=C(c1cc(Cc2n[nH]c(=O)c3ccccc23)ccc1F)N1CCN(C(=O)C2CC2)CC1
- Potency [1]: inactive
- Potency [2]: 6.61 µM (active)
- Potency [3]: 3.72 µM (active)
- outcome [6]: inactive

SMILES: CS(=O)(=O)c1cccc(CNc2nc(Nc3ccc4c(c3)CCC(=O)N4)ncc2C(F)(F)F)c1
- Potency [7]: inactive
- Potency [8]: 0.169 µM (active)
- Potency (Papain (Carica papaya)): inactive
- Potency [2]: 3.32 µM (active)
- Potency [3]: 3.32 µM (active)
- activity [9]: -9.69% and -3.27%
- activity change, negative = inhibition [10]: -3.15% and 1.66%
- activity [11]: -47.6% and -27.3%
- activity [12]: -7.63% and -9.92%

SMILES: CNC(=O)c1ccc(N2C(=S)N(c3ccc(C#N)c(C(F)(F)F)c3)C(=O)C2(C)C)cc1F
- Potency [1]: inactive
- Potency [2]: inactive
- Potency [3]: inactive
- outcome [6]: inactive

SMILES: Cc1cnc(Nc2ccc(OCCN3CCCC3)cc2)nc1Nc1cccc(S(=O)(=O)NC(C)(C)C)c1
- Potency [1]: inactive
- Potency [2]: 1.83 µM (active) and 2.35 µM (active)
- Potency [3]: 1.83 µM (active) and 1.86 µM (active)
- activity [9]: -12.3%
- activity change, negative = inhibition [10]: -4.99%
- activity [11]: -31.4%
- activity [12]: -8.53%

SMILES: CCCCCCCc1ccc(CCc2cccc(O)c2C(=O)O)cc1
- Potency [1]: inactive
- Potency [3]: inactive
- activity [9]: -2.12%
- activity change, negative = inhibition [10]: -1.62%
- activity [11]: -13.2%
- activity [12]: 1.23%
